Laboratory results: PubChem BioAssay AID1621 (Southern Research Specialized Biocontainment Screening …, 2009)
Out of some 290,000 compounds screened, about 60 (0.02%) were called active. Not shown: some 1% with an inconclusive outcome. How the calls were made is not given here. These entries were drawn from the full list. Measured potencies and affinities stand elsewhere.

Experiment: West Nile virus antiviral activity, cell-based, CPE readout (AID 1621)
Conditions: West Nile virus-infected cells, at 10 µM, active compounds read high

CPE inhibition, inactive:
CCOc1ccc(-c2cc(C(=O)NCCCN3CCCC3)c3ccccc3n2)cc1 11.7%
Cc1ccc(-c2cc(C(=O)NCCCN3CCOCC3)c3ccccc3n2)cc1C 0.07%
O=C(NCc1ccc(F)cc1)C1CCCN(S(=O)(=O)c2ccc(-n3cnnn3)cc2)C1 (stereo not given) 0.7%
CN(C)CCCN1c2ccccc2CCc2ccccc21 -0.69%
CN(C)CCCN1c2ccccc2CCc2ccc(Cl)cc21 -0.38%
COc1ccc(/C=C/C(=O)OCC(=O)NCc2ccco2)c(OC)c1 -0.46%
CCC(C)C(=O)N1CCCC(c2nc(-c3cccs3)no2)C1 (stereo not given) -0.34%
COc1ccccc1OCCn1cc(/C=N/NC(N)=S)c2ccccc21 -0.18%
Cc1cccc(-n2c(SCC(=O)O)nc3sc4c(c3c2=O)CCCC4)c1 0.2%
C[C@@H]1C[C@@H]2OC(=O)[C@]3(C)[C@H]2[C@@H](OC3(C)O)[C@]2(C)C(=O)C=C[C@H]12 (stereo not given in full) 1.25%
CCOC(=O)C1CCN(C(=S)Nc2cc(OC)c(OC)cc2C(=O)OC)CC1 0.82%
O=C(NCCCN1CCCC1)c1ccc2c(c1)N(Cc1ccccc1F)C(=O)c1ccccc1S2=O (stereo not given) -0.62%
Cc1ccccc1CN1C(=O)c2ccccc2S(=O)c2ccc(C(=O)NCCCN3CCOCC3)cc21 (stereo not given) -0.39%
Cc1ccc(-c2csc(N3CCN(c4cc5c(cc4Cl)nc(C)n5CCN4CCCCC4)CC3)n2)cc1 0.49%
O=[N+]([O-])c1ccc(C(O)CSC(=S)N2CCCCC2)cc1 (stereo not given) -0.96%
CCN1CCN(c2ccc(S(=O)(=O)N3CCCCC3)cc2NC(=O)Cc2c(F)cccc2Cl)CC1 0.49%
CCN1CCN(c2ccc(S(=O)(=O)N3CCCCC3)cc2NC(=O)Cc2ccc(OC)cc2)CC1 0.99%
COc1ccc(Cl)cc1C(=O)NCCCSc1ccccc1 -1.17%
COc1ccc(CNC(=O)CCN2C(=O)c3ccncc3C2=O)cc1OC 0.59%
COc1cc(-c2nc(C(=O)NC3CCCCC3)cc3c2[nH]c2ccccc23)cc(OC)c1OC 1.01%
Cc1cccn2c(=O)c3cc(C(=O)NCCN4CCOCC4)c(=N)n(CCN4CCOCC4)c3nc12 -0.04%
N=c1c(C(=O)NCCN2CCOCC2)cc2c(=O)n3ccccc3nc2n1Cc1ccc(F)cc1 0%
CN1C(=O)c2ccc(C(=O)NCc3ccco3)cc2C1=O 1.39%
c1ccc(Sc2ncnc3c2oc2ccccc23)nc1 1.08%
CC(/C=N/n1cnnc1)=C\c1ccccc1 -0.2%
ClC(/C=N/n1cnnc1)=C/c1ccccc1 2.95%
Cc1ccc2nc(Nc3ccccc3)c(C=O)c(=O)n2c1 -0.78%
CCN(CC)C(=O)Nc1c(C)n(C)n(-c2ccccc2)c1=O 0.37%
CCOC(=O)c1c(CN2CCN(C)CC2)n(-c2ccccc2)c2cc(Br)c(O)cc12 0.39%
CCOC(=O)c1c(CN2CCOCC2)n(-c2ccccc2)c2cc(Br)c(O)cc12 1.59%
COc1ccc(CCN(C)C(=O)c2cccc(S(=O)(=O)NCc3ccccc3)c2)cc1OC -1.05%
O=C1N[C@@H](Cc2ccccc2)C(=O)N2[C@@H]1C[C@@]1(Br)c3ccccc3N(S(=O)(=O)c3ccccc3)[C@@H]21 -0.59%
CC(C)c1cc(C(C)C)c(S(=O)(=O)N2c3ccccc3[C@@]3(Br)C[C@H]4C(=O)N[C@@H](Cc5ccccc5)C(=O)N4[C@@H]23)c(C(C)C)c1 2.08%
CCOC(=O)c1c(C)c(C(=O)NCc2cccs2)c(C)n1CC -0.75%
Fc1cccc(Cl)c1Cn1nnc2c(N3CCC4(CC3)OCCO4)ncnc21 0.17%
COc1cc2c(O)c3c(c(-c4ccc5c(c4)OCO5)c2cc1OC)C(=O)OC3 12.1%
COc1ccc(C(=O)Oc2ccc3c(c2)OCO3)cc1OC 0.51%
Cc1nn(Cc2ccccc2Cl)c2sc(C(=O)OC3CCCC3=O)cc12 (stereo not given) -0.34%
O=C(NCC(c1cccnc1)N1CCOCC1)NC1CCCCC1 (stereo not given) 0.45%
COC(=O)c1c(-c2ccc(C)cc2)csc1NC(=O)c1c(-c2ccccc2)noc1C 0.29%
CCOC(=O)c1c(-c2ccc(F)cc2)csc1NC(=O)c1c(-c2ccccc2)noc1C -0.66%
COCCCNC(=S)N1CCCN(c2nc3cc(C)ccc3cc2C#N)CC1 -0.77%
COc1cc(C(=O)N2CCCN(c3nc4cc(C)ccc4cc3C#N)CC2)cc(OC)c1OC 0.84%
COc1cc(-c2csc(NC3CCCCC3)n2)cc(OC)c1OC -0.66%
COc1ccc(/C=C2\SC(=S)N(NS(=O)(=O)c3ccc(C)cc3)C2=O)c(OC)c1 -0.03%
O=C(CN1CCOCC1)Nc1nc(-c2ccc(Cl)cc2)cs1 -0.54%
N=C1C(c2nc(-c3ccc(F)cc3)cs2)=C(O)CN1CCCN1CCOCC1 2.36%
CNc1nc2ccccc2n1CC(=O)c1ccccc1 -1.12%
Cc1cccc(NC(=O)CCN2CCOCC2)c1 0.1%
CCOC(=O)c1sc(=NC(=O)c2cccs2)n(C)c1C 0.29%
CCN(CC)CCNC(=O)c1cc2c(-c3cccc(OC)c3)nn(C)c2s1 10.3%
CCN(CCCNC(=O)c1cc2c(-c3cccc(OC)c3)nn(C)c2s1)Cc1ccccc1 11.5%
Cc1c(C(=O)c2ccc(Cl)c([N+](=O)[O-])c2)c2ccccn2c1CCC#N 0.29%
O=C(CN1C(=O)NC2(CCCCCC2)C1=O)Nc1ccc(S(=O)(=O)N2CCOCC2)cc1 0.5%
CSCCC(N=Cc1c(O)n(-c2ccc(F)cc2)c(=O)[nH]c1=O)C(=O)O (stereo not given) 0.06%
COc1ccc(-c2csc(N(CCCN(C)C)C(=O)c3cccs3)n2)cc1 0.38%
COc1ccc(-c2csc(N(CCCN(C)C)C(=O)c3ccccc3F)n2)cc1 -0.14%
Cc1ccc2nc(-c3ccc(NC(=O)CCN4C(=O)c5ccccc5C4=O)cc3)sc2c1 -0.32%
O=C(COc1ccc([N+](=O)[O-])cc1)N(Cc1ccccc1)Cc1ccccc1 -0.78%
COC(=O)c1c(NC(=O)C(C)C)sc2c1C(C(=O)OC)CC2 (stereo not given) 1.21%
COC(=O)c1c(NC(=O)C(C)(C)C)sc2c1C(C(=O)OC)CC2 (stereo not given) -0.06%
CC1=C(C(=O)N2CCCC(CCC(=O)NCc3ccccc3F)C2)OCCO1 (stereo not given) -0.63%
COc1ccc(C2c3ccc4ccccc4c3Oc3ncn(CCCO)c(=N)c32)cc1 (stereo not given) -1.98%
N=c1c2c(ncn1CCN1CCOCC1)Oc1ccc3ccccc3c1C2c1ccccc1 (stereo not given) 2.66%
COc1ccc(C2c3c(ncn(CCCN4CCOCC4)c3=N)Oc3ccc4ccccc4c32)cc1OC (stereo not given) -1.6%
COc1ccc(C2c3c(ncn(CCN4CCOCC4)c3=N)Oc3ccc4ccccc4c32)cc1OC (stereo not given) -1.66%
COc1ccc(C2c3ccc4ccccc4c3Oc3ncn(CCO)c(=N)c32)cc1OC (stereo not given) 57.3%
COc1ccc(C2c3ccc4ccccc4c3Oc3ncn(CCN4CCOCC4)c(=N)c32)cc1 (stereo not given) -0.91%
Cc1nc2nc(CCc3ccccc3)nn2c(C)c1Cl 0.45%
CN(Cc1ccon1)C(=O)CCc1nnc(Cc2ccc(-c3ccccc3)cc2)o1 -0.95%
Cc1cccc(-n2c(C)cc(C)c(C#N)c2=O)c1 0.53%
O=C(NNc1ccccc1[N+](=O)[O-])Nc1ccc(F)cc1F -0.58%
O=C(CCc1nc2ccccc2s1)OCc1ccccc1F -0.14%
O=c1c2c(-c3cccc([N+](=O)[O-])c3)ccnc2[nH]n1-c1ccccc1 0%
COCCn1c(N)c(N(Cc2ccccc2)C(=O)Cc2c(Cl)cccc2Cl)c(=O)[nH]c1=O -0.15%
O=C(CSc1nc2ccccc2c(=O)n1-c1ccc(F)cc1)Nc1ccc(C(=O)O)cc1 0.03%
COc1cccc(-n2c(SCC(=O)Nc3ccc4c(c3)CCC4)nc3ccccc3c2=O)c1 2.86%
CCCCn1c(SCC(=O)Nc2ccc3c(c2)CCC3)nc2ccccc2c1=O -0.76%
C=CCn1c(SCC(=O)Nc2ccc3c(c2)CCC3)nc2ccccc2c1=O -0.68%
Cc1ccc(-n2c(SCC(=O)Nc3ccc(N4CCOCC4)cc3)nc3ccccc3c2=O)cc1 12.4%
O=C(CSc1nc2ccccc2c(=O)n1-c1ccc(F)cc1)Nc1ccc(N2CCOCC2)cc1 -1.03%
O=C(Nc1ccccc1)C1CC(O)CN1S(=O)(=O)c1ccc([N+](=O)[O-])cc1 (stereo not given) 0.17%
Cc1ccc(-c2oc3ccccc3c(=O)c2OCC(=O)O)cc1 0.23%
COc1cc(NC(=O)COC(=O)CCc2cc(OC)c(OC)c(OC)c2)cc(OC)c1 1.02%
CCN(CC)C(=O)c1cc2sc3ccccc3c2s1 -0.37%
COCCN(CCOC)C(=O)c1cc2sc3ccccc3c2s1 -0.78%
CCN(CC)CCCNC(=O)c1cc2c(=O)n(CC)c3ccccc3c2s1 1.54%
CCCCN(CC)CCNC(=O)c1cc2c(=O)n(CC)c3ccccc3c2s1 -1.08%
COCCNC(=O)c1cc2sc3ccccc3c2s1 -0.09%
CN(C)CCCNC(=O)c1ccccn1 0.08%
